Assay outcomes (PubChem BioAssay)
Only a selection was taken, and hits are over-represented in it overall.
CHX counter-1: counter-screen for Shiga toxin inhibitors: cycloheximide protein synthesis inhibition | AID 2314 | cell reporter, cycloheximide protein synthesis inhibition counterscreen | max response, % | 300,000 compounds, 12% hits; in the data active means max response mostly above about 13%, no sharp cut-off; inactive means mostly below about 14%; further: read at 38.3 µM for the half of the compounds with a filed dose; 0% is about no effect
SARS PLP yeast: SARS-CoV PLP inhibition in yeast. S. cerevisiae expressing SARS-CoV PLpro, growth rescue. Potency, µM (doses to about 32.9 µM), inactives show at the highest dose activity, positive = growth rescue, usual class: activators. 330,000 compounds, 0.19% hits. AID 485353; calls by dose curve; further: potency means the concentration at half of the fitted maximal effect; 0% is about no effect; nearly all actives have a fitted effect of over 55% in size
AmpC detergent: inhibitors of E. coli AmpC beta-lactamase with detergent; P00811; 370,000 compounds, 0.041% hits; Potency, µM (top dose mostly 114 µM), for inactives: at the top dose activity change, negative = inhibition, most hits filed as inhibitors; AID 485294; AmpC hydrolysis of nitrocefin, absorbance 480 nm, 0.01% Triton;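 further: potency means the concentration at half of the fitted maximal effect; 0% = no-compound wells and -100% = no-enzyme wells; nearly all actives have a fitted effect of over 25% in size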
Target sequence (P00811 whole entry, looked up): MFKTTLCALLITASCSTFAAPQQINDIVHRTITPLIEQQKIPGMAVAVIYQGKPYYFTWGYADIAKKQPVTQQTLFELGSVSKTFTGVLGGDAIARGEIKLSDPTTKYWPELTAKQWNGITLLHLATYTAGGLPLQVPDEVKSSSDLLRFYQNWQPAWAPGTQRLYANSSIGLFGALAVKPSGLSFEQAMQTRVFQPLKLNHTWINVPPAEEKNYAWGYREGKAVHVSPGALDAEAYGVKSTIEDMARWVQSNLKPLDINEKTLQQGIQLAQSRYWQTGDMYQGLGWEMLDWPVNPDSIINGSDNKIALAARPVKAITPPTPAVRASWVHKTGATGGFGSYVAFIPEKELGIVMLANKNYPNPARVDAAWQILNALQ
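AmpC (5.3 nM in the dispensed reagent) in 20 mM phosphate pH 7.0 with 0.01% (detergent screen) or 0.0001% Triton X-100 was preincubated with compounds for 15 min at room temperature. Nitrocefin was then added from an 800 uM solution, and hydrolysis was followed at 480 nm.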
Shiga toxin inh: inhibitors of Shiga toxin in Vero cells; Vero cells, Shiga toxin protein synthesis inhibition reporter; inhibition, % at 38.7 µM; 290,000 compounds, 9.2% hits; AID 2315; in the data active means inhibition mostly above about 28%, no sharp cut-off; inactive means mostly below about 43%; further: 0% is about no effect
AmpC inh no detg: inhibitors of E. coli AmpC beta-lactamase without detergent; AmpC nitrocefin hydrolysis, absorbance 480 nm, 0.0001% Triton; 330,000 compounds, 0.52% hits; P00811; Potency, µM (top dose mostly 57.1 µM), for the others: at the highest dose activity change, negative = inhibition, usual class: inhibitors;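 further: potency means the concentration at half of the fitted maximal effect; plate controls were no compound for no effect and no enzyme for full effect; nearly all actives have a fitted effect of over 20% in size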
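20 mM phosphate pH 7.0 + 0.01% (detergent screen) or 0.0001% Triton X-100; 5.3 nM AmpC reagent; cpd preinc 15 min RT; nitrocefin (800 uM stock) to start; A480 q20 s × 4 min; Activity was normalised to no-enzyme and no-compound control wells.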
AMA1-RON2 inh: inhibitors of Plasmodium falciparum AMA1-RON2 interaction; AID 720542; 360,000 compounds, 0.2% hits; Potency, µM (highest dose often 58.2 µM), for the others: at the highest dose activity change, negative = inhibition, usual class: inhibitors; AlphaScreen AMA1-biotinylated RON2 peptide binding;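 further: potency means the concentration at half of the fitted maximal effect; 0% = vehicle wells and -100% = peptide control; nearly all actives have a fitted effect of over 45% in size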
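AMA1 (3D7) with his tag at 25 nM final met compounds first, then biotinylated RON2 peptide at 25 nM; detection used donor plus acceptor beads, 10 µg/mL apiece, read by AlphaScreen after 30 min at room temperature.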
CHX counter-2: counter-screen for Shiga toxin inhibitors: cycloheximide protein synthesis block. shares compounds with Shiga toxin inh. Cycloheximide counterscreen, protein synthesis reporter, Shiga toxin assay. Potency, µM (highest dose often 38.3 µM), for the others: at the highest dose activity (activation), usual class: activators. 510 compounds, 3% hits. AID 2318; calls by dose curve; further: potency means the concentration at half of the fitted maximal effect; 0% is about no effect
* hit, by the source's call; ? = inconclusive; · = not tested or not shown. Unless noted, the call rests on the fitted dose curve; in most records, active means well fitted curve in the direction sought with a large enough effect; inconclusive means small, poorly fitted or top-dose-only effect, or another doubt; inactive means no such curve, though single readings can be large; an effect the other way counts as inactive or inconclusive.

SMILES	CHX counter-1	SARS PLP yeast	AmpC detergent	Shiga toxin inh	AmpC inh no detg	AMA1-RON2 inh	CHX counter-2
Cc1c(NC(=O)c2ccc3c(c2)OCO3)cccc1-c1nc2ccccc2o1	7.9	-2.9%	-3.2%	39.2*	-35.9%	-1.9%	3.6%
Cc1noc(/C=C/c2ccco2)c1S(=O)(=O)N1CCC(C(=O)N(C)Cc2ccccc2)CC1	12.9	-4.9%	-10.8%	40.1*	44.5%	-13.9%	?
CC(Cc1c[nH]c2ccccc12)NC(N)=O (stereo not given)	7.9	-3.7%	1.8%	-7.7	-12.3%	-10.3%	·
CN1C(=O)CC2(CC(=O)N(Cc3ccccc3)C2)C1=O (stereo not given)	5.8	15.2%	-0.9%	-1.8	-18.6%	18.7%	·
N/C(=N\O)c1ccc(Oc2ccccc2Cl)c([N+](=O)[O-])c1	10.8	-6.3%	4.5%	-0.9	-32.1%	21.7%	·
O=C(O)Cc1sc(Nc2cccc3ccccc23)nc1-c1ccc(F)cc1	6.9	-0.9%	?	6.0	-47.1%	-0.5%	·
COc1ccccc1-c1noc(-c2ccc(NC3CCCCC3)c([N+](=O)[O-])c2)n1	·	·	2.0%	·	·	·	·
Nc1cccnc1S(=O)(=O)c1ccccc1	-8.7	-0.1%	-11.1%	-8.5	-14.3%	-3.5%	·
Cc1nn(-c2ccc(C(=O)O)cc2)c2c1C(=O)CC(C)(C)C2	-1.7	-0.4%	2.1%	80.9*	-7.1%	11.6%	-4.8%
O=C(Nc1ncc(S(=O)(=O)c2ccc([N+](=O)[O-])cc2)s1)c1ccc2ccccc2c1	-1.8	-11.9%	-18.5%	-5.4	-17.7%	7.8%	·
Cc1nc(-c2ccccc2)sc1C1(C)CC(c2cccc([N+](=O)[O-])c2)=NO1 (stereo not given)	1.2	-3.1%	0.7%	30.1*	-23.8%	-26.2%	1.1%
CC(=O)Nc1cccc2ccc(O)cc12	·	·	·	·	·	0.1%	·
COC(=O)c1ccc(NC(=O)Cc2ccc(F)cc2)cc1	13.6	-1.9%	0.7%	151.3*	-22.5%	-0.5%	?
COc1ccc(C2C(C#N)=C(C)NC3=C2C(=O)CC(C)(C)C3)c(OC)c1 (stereo not given)	-3.0	0.9%	-1.0%	43.4*	-9.7%	6.6%	-1.9%
Cc1ccccc1C(=O)NC(=S)Nc1sc2c(c1C#N)CCCC2	11.0	-5.5%	?	1.9	-53.9%	26.4%	·
Cc1cc(F)ccc1NCc1ccncc1	-1.5	-3.7%	-6.0%	-21.2	1.3%	-9.3%	·
Cc1cc(OCC(=O)NCc2ccccn2)cc(C)c1Br	2.4	-25.0%	0.3%	47.1*	6.2%	-4.5%	5.5%
CC(Oc1ccc2c(c1)oc(=O)c1ccccc12)C(=O)NCC1CCC(C(=O)O)CC1 (stereo not given)	-1.0	2.8%	1.6%	15.4	-18.5%	13.2%	·
CC(=O)c1ccc(NC(=O)CSc2nc(C3CC3)nc3ccccc23)cc1	0.7	-0.5%	-9.2%	-6.3	3.5%	3.8%	·
CN(C(=O)COC(=O)c1n[nH]c2ccccc12)c1ccccc1	26.7*	0.3%	2.3%	41.0	-1.9%	6.1%	·
COc1ccccc1CN(Cc1cccnc1)S(=O)(=O)c1ccc(-n2cnnn2)c(OC)c1	1.5	19.4%	0.1%	47.4*	102.8%	-4.7%	-1.8%
O=C1/C(=C/c2ccc(C(=O)O)cc2)CCC/C1=C\c1ccc(C(=O)O)cc1	-3.1	15.4%	1.4%	-0.9	-1.3%	3.7%	·
C=CCOC(=O)C1=C(C)OC(N)=C(C(=O)OCC)C12C(=O)N(CC(N)=O)c1ccccc12 (stereo not given)	6.3	2.8%	-12.7%	33.2*	58.3%	-2.7%	-1.8%
NC(=O)C1CCN(C(=O)C2c3ccccc3C(=O)N3CCc4ccccc4C23)CC1 (stereo not given)	0.9	-2.7%	4.0%	46.2*	1.3%	-11.4%	-4.7%
COc1cccc(C2CC(c3ccc(C)cc3)n3ncnc3N2)c1 (stereo not given)	-1.5	0.9%	?	-5.2	11.6%	12.1%	·
SMILES	CHX counter-1	SARS PLP yeast	AmpC detergent	Shiga toxin inh	AmpC inh no detg	AMA1-RON2 inh	CHX counter-2
Cc1cc(C)c(S(=O)(=O)NC(CC(=O)O)c2cccc([N+](=O)[O-])c2)c(C)c1 (stereo not given)	-2.6	8.2%	0.8%	-9.4	-3.4%	0.8%	·
Cc1ccc(CSC(Nc2ccc(F)cc2)=C(C#N)C#N)cc1	1.1	-1.7%	1.2%	21.5*	-43.0%	-6.6%	0.5%
Cc1ccc(S(=O)(=O)c2nnn3c2nc(N2CCCCC2)c2sccc23)cc1	·	·	-3.1%	·	·	·	·
Cc1ccc(C)c(CSc2nc3ccncc3n2CC(=O)Nc2ccc(C)c(C)c2)c1	8.5	2.9%	?	-11.5	?	·	·
COc1cc2c(c(OC)c1OC)-c1c(cc(OC)c(OC)c1OC)C[C@](C)(O)[C@@H](C)C2	1.5	-3.7%	0.2%	48.7*	39.0%	5.7%	-1.0%
O=C(CSc1ccccc1)N1CCN(C(=O)c2ccco2)CC1	7.8	0.3%	-1.3%	-3.9	-10.5%	11.0%	·
CC1CCCN(CCSc2ccc(Cl)cc2)C1 (stereo not given)	-1.3	-6.8%	6.9%	30.3*	-13.3%	-30.0%	0.1%
CCCC(O)(CCC)C(=O)NNc1ccc(C)cc1	12.3	-1.7%	4.4%	11.2	-8.0%	4.7%	·
COCCNC(=O)CSc1nc(N)c(NC(=O)c2ccccc2F)c(=O)[nH]1	-1.7	-24.7%	-0.5%	-13.9	-16.0%	25.2%	·
C/C(=N\NS(=O)(=O)c1ccc(C(C)(C)C)cc1)c1ccccc1	6.1	-4.2%	-2.2%	2.2	-2.0%	0.0%	·
O=C(O)CN1C(=O)/C(=C/C=C/c2ccccc2)SC1=S	7.9	6.3%	?	3.4	-13.5%	13.8%	·
Cc1ccc(NC(=O)CSc2nnc(NC(=O)C3CC3)s2)cc1C	1.2	-0.1%	-5.5%	-12.6	15.4%	7.5%	·
O=S(=O)(c1ccsc1)N1CC=C(c2ccccc2)CC1	2.3	1.8%	-6.6%	34.7*	-17.2%	24.4%	?
COc1ccccc1N1CCN(CC(O)COc2cc(C)cc(C)c2)CC1 (stereo not given)	·	·	-5.4%	·	·	·	·
Cc1cc(C)nc(Sc2ccc3nnnn3n2)n1	10.4	0.1%	?	30.7*	-10.3%	0.0%	9.3%
